This is part of a sample that, as a whole, favours compounds with a hit. Of some 79,000 tested, about 15% had one in any assay. Values without a mark were called inactive. Active and inactive are the calls of the source. Rule as the data show it: active = growth inhibition above about 70%; inactive = the rest.
Columns and labels:
[1] = NCI Yeast Anticancer Drug Screen. Data for the rad50 strain (AID 155);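 also: 0% = growth of vehicle-only cultures of the same strain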; details: S. cerevisiae rad50 strain growth inhibition; at 50.0 µM; stronger effect = higher value
Summary of the method: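 Growth of the mutant yeast was measured after compound exposure and referenced to vehicle-treated cultures.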

[2] = NCI Yeast Anticancer Drug Screen. Data for the mec2-1 strain (AID 157); details: S. cerevisiae mec2-1 strain, at 50.0 µM, stronger effect = higher value
Summary of the method: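 mec2-1 yeast strain, carrying an alteration in DNA damage repair or cell cycle control, was exposed to compounds; growth inhibition was measured relative to vehicle-treated controls.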

[3] = NCI Yeast Anticancer Drug Screen. Data for the sgs1 mgt1 strain (AID 161);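 also: 0% = growth of cultures given vehicle only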; details: S. cerevisiae sgs1 mgt1 strain, at 50.0 µM, stronger effect = higher value
Summary of the method: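 Compounds are added to genetically altered yeast, and growth is compared with cultures given vehicle alone to give percent inhibition.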

[4] = NCI Yeast Anticancer Drug Screen. Data for the cln2 rad14 strain (AID 165);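 also: 0% = growth equal to vehicle treated cultures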; details: S. cerevisiae cln2 rad14 strain, at 50.0 µM, stronger effect = higher value
Summary of the method: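 Yeast carrying cln2 and rad14 alterations (cell cycle control and DNA damage repair) were exposed to compounds. Growth inhibition was measured against vehicle-treated controls.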

[5] = NCI Yeast Anticancer Drug Screen. Data for the bub3 strain (AID 167); details: S. cerevisiae bub3 mutant strain, at 50.0 µM, stronger effect = higher value
Summary of the method: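 Whole-cell yeast assay. The mutant strain was incubated with compounds, and growth inhibition was determined by comparison with vehicle-treated cells.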

[6] = NCI Yeast Anticancer Drug Screen. Data for the mlh1 rad18 strain (AID 175); details: S. cerevisiae mlh1 rad18 strain growth inhibition; at 50.0 µM; stronger effect = higher value
Summary of the method: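 Growth inhibition of the yeast strain was measured after compound exposure and expressed relative to vehicle-treated controls. The strain carries defined defects in DNA damage repair.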

SMILES | growth inhibition [1] | growth inhibition [2] | growth inhibition [3] | growth inhibition [4] | growth inhibition [5] | growth inhibition [6]
O=C(OCC1CCCO1)c1ccccc1Cl (stereo not given) | 11.8% | -10.2% | -0.95% | -6.6% | 7.2% | 0%
COC(=O)/C(=N/O)C(C(=O)OC)C(=O)C(=O)Nc1c(Cl)cc(C)cc1S(=O)(=O)O (stereo not given) | 6.4% | 4.35% | -22.4% | -14.1% | -2.9% | 8.15%
CC1SC2=NC3=C(c4ccccc4C3=O)C(c3ccccc3Cl)N2C1=O (stereo not given) | 15.8% | 8.75% | 8.55% | 4.95% | 17.9% | 23.3%
O=C(Cc1nc2ccccc2[nH]c1=O)c1cccnc1 | -0.5% | 8.25% | 13.2% | 1.55% | -4.75% | 16.3%
CC(C)CCCCCCCCCCCCC(=O)NCC(=O)NC1C(C)OC(Nc2ncnc3c2ncn3C)C(O)C1O (stereo not given) | 10% | -14.5% | 9.3% | 15.6% | 4.05% | 11.4%
CCN(CC)CC(O)c1cccc2cc(Cl)ccc12 (stereo not given) | -3.25% | -8.85% | 28% | -15.2% | -2.55% | -14%
CC(C)C(=O)CC1(O)C(=O)Nc2ccc([N+](=O)[O-])cc21 (stereo not given) | -9.95% | -0.2% | -7.75% | -34.9% | 4.15% | 2.5%
CCCc1c(O)c(=O)c2c(OC)cc(OC)c3c4c(OC)cc(OC)c5c(=O)c(O)c(CCC)c(c1c23)c54 | 86.1% (active) | 89.4% (active) | 81.3% (active) | 84.5% (active) | 75.8% (active) | 89% (active)
CC(C)=C(C)CCC(C)CC(C)O (stereo not given) | -2.9% | -14% | -0.05% | -5.6% | -5.9% | -5.85%
CCOP(=O)(OCC)/C(C#N)=C/c1cccc([N+](=O)[O-])c1 | -14.2% | 2.5% | -4.85% | 3.85% | -6.55% | 9.25%
CC[N+](CC)(CC)CCC[n+]1ccc(/C=N\O)cc1 | 3.1% | -1.6% | -16.4% | -8.25% | -0.8% | -6.25%
CCNc1nc2ccccc2nc1NCC | -18.1% | -5.6% | 1.45% | 16.1% | -13.3% | 3.15%
Cn1c2ccccc2c2ccc3c(c21)C(=O)C(c1ccccc1)=CC3=O | 19.7% | -21.2% | -10.3% | 17.6% | -28.3% | -5.85%
CC(C)CN(CC(C)C)C(=O)CCl | -3.1% | -0.3% | 14.1% | -15.9% | 6% | -1.65%
CC(=O)OC1/C=C(/C)CCC2OC2(C)CC2OC(=O)C3(CC3)C12 (stereo not given) | 0.85% | -20.5% | -2% | 10.7% | 1% | -7.2%
CC(=O)CC(=O)N1CCN(C(=O)CC(C)=O)C(C)C1 (stereo not given) | -7.95% | -58.5% | 6.05% | 1.8% | -11.7% | -6.75%
CC(=O)O[C@]12CCCCCCC1C1(O)C(O)CCC[C@H]12 (stereo not given in full) | -23.6% | -1.95% | -53.2% | -8.95% | -22.2% | -36.6%
COc1ccc(Cc2nnc(SC)n2-c2ccc(F)cc2)cc1OC | 8.7% | -8.25% | 21% | 6.15% | 25.2% | 16.6%
NC1CC(=O)c2c(Cl)sc(Cl)c21 (stereo not given) | 51.4% | 35.7% | 60.5% | 41.6% | 27.6% | 1.15%
COc1cc(C(CC#N)CC#N)cc(OC)c1OC | -3.4% | -15.8% | 25.8% | 6.45% | 8.95% | 8%

SMILES | growth inhibition [1] | growth inhibition [2] | growth inhibition [3] | growth inhibition [4] | growth inhibition [5] | growth inhibition [6]
[N-]=[N+]=Nc1nc2c(N)ncnc2n1C1OC(CO)C(O)C1O (stereo not given) | 23.4% | 16.4% | 6.15% | -22.8% | -1.35% | 20.9%
COC(=O)c1ccc(CSc2ccccc2NC(=S)Nc2cccc(C(F)(F)F)c2)o1 | -3.65% | -20.2% | -1.15% | 4.65% | -18.4% | -7.6%
CCN(S(C)(=O)=O)S(C)(=O)=O | -7.5% | -2.5% | -4.65% | -37% | 9.55% | -15.8%
CCn1ncc2ccc(N(CO)CO)cc21 | -2.4% | 22.1% | -13.6% | -20.2% | -22.6% | 4.1%
N#CCN(CCc1ccccc1)CCc1ccccc1 | 8.35% | -9.95% | 13.2% | -17.6% | -0.35% | 34.1%
NS(=O)(=O)c1ccc(NC(=O)Nc2ccccc2)cc1 | -2.8% | -5.35% | 1.8% | -18.1% | 20.1% | 22.3%
CCCCCCCCCCCCCCCC[N+](C)(C)Cc1ccccc1 | 99.2% (active) | 99% (active) | 99.3% (active) | 99% (active) | 98.8% (active) | 98.9% (active)
OC1(c2ccccc2)CCN(C/C=C/c2ccccc2Cl)CC1 | 66.1% | 53.9% | 70.1% (active) | 77.1% (active) | 57.6% | 85.8% (active)
CNS(=O)(=O)c1ccc(Br)cc1 | -15.9% | -24.6% | -9.85% | -14.2% | 3.35% | -12.4%
Clc1cc(Cl)cc(C=NC23CC4CC(CC(C4)C2)C3)c1 | -13.8% | -31.2% | -40.5% | -20% | -24.4% | -11%
C(CCc1nnc2c(n1)CCCC2)Cc1nnc2c(n1)CCCC2 | -7.6% | -17.9% | -1.05% | -12.1% | 10.1% | -2.4%
O=C(c1ccccc1)C1N=NN(Cc2ccccc2[N+](=O)[O-])C1C(=O)c1ccccc1 (stereo not given) | -6.75% | -30.9% | -25.1% | -57.5% | -1.45% | -0.65%
COc1ccc(C2C(Cl)C(=O)N2n2cnc3ccccc3c2=O)cc1OC (stereo not given) | -20.7% | -0.35% | 0.1% | 8.9% | -10.9% | -21.6%
Cc1c(O)c(=O)ccn1C1OC(CO)C(O)C1O (stereo not given) | 16.5% | 22.9% | 25.5% | -2.9% | 15.8% | 26%
C(=C\P(c1ccccc1)c1ccccc1)/P(/C=C/P(c1ccccc1)c1ccccc1)c1ccccc1 | -18.4% | -14.8% | -42.1% | 8.15% | -18.9% | -28.1%
c1ccc(-c2cc(-c3cc(-c4ccccc4)n(-c4ccccc4)n3)nn2-c2ccccc2)cc1 | -2.9% | -13.2% | -19.3% | -2.55% | -14% | -38.3%
COc1ccc(-n2c(C)c(COC(C)=O)c(COC(C)=O)c2C)cc1 | -5.4% | -18.2% | -0.55% | -2.8% | -7.55% | -55.2%
CNC(=O)SC1=NS(=O)(=O)c2ccc(Cl)cc2N1 | 18.6% | 19.5% | 33.4% | 23.1% | 17.6% | 42.5%
CC(C)Cn1cnc2c(Sc3c([N+](=O)[O-])ncn3C)nc(N)nc21 | 7.95% | -14.1% | -13.2% | -1.4% | 2.1% | 7.15%
COc1cccc(C=NC23CC4CC(CC(C4)C2)C3)c1 | -22.2% | -3.15% | 3.65% | -0.9% | 6.85% | -6.8%

— PubChem BioAssay (NCI)
